A selection: hits, their analogues and other compounds. The true share with any hit is near 8.8%.
HTT ATP protect: protects HTT-Q103 PC12 cells, measured by ATP; PC12 HTT-Q103 induced, cytoprotection, ATP luminescence, 40 h; Potency, µM (titrated, usually from 56.4 µM), for inactives: cytoprotection (ATP increase), usual class: activators; 0.14% of 230,000 active; AID 1471; active means well fitted curve in the direction sought with a large enough effect; inconclusive means small, poorly fitted or top-dose-only effect, or another doubt; inactive means no such curve, though single readings can be large; an effect the other way counts as inactive or inconclusive; further: % of control where 0% means no effect; nearly all actives have a fitted effect of over 45% in size
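Compounds added alongside 100 nM tebufenozide, which induces toxic Q103 huntingtin exon 1-GFP in stable PC12 cells; surviving cells quantified by luminescent ATP measurement. Medium: phenol red-free DMEM, 5% equine and 5% calf serum.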
Lamin A splicing: modulators of lamin A splicing; HeLa LMNA splicing GFP/RFP minigene ratio, 48 h; Potency, µM (doses to about 46.1 µM), for the others: top-dose ratio change, negative = inhibition, most hits filed as inhibitors; 0.01% of 200,000 active; active means well fitted inhibition curve with a large enough effect in the signal ratio, with a control signal flat, not every such curve was filed as active; inconclusive means small, poorly fitted or top-dose-only effect, or effect the other way, or a change in a side signal; the % refers to the signal ratio; further: on the % scale 0 is the no-effect control and ±100 the full control effect
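S3 HeLa cells stably expressing lamin A-EGFP splicing minigene plus DsRed2, 600 cells/well, 48 h compound exposure at 37C. Laser-scanning cytometry; analysed as GFP (500-530 nm)/RFP (575-640 nm) total intensity ratio; 0.5% DMSO vehicle.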
HPGD inh: blocks human HPGD enzyme activity. Potency, µM, for inactives: at the top dose activity change, negative = inhibition, actives largely listed as inhibitors. P15428. purified HPGD, NADH fluorescence kinetic, PGE2 substrate. 4.3% of 150,000 active; further: on the % scale 0 is the no-effect control and ±100 the full control effect
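NADH formation kinetics: reaction with 30 uM PGE2 and 1 mM NAD+ (final), 20 nM enzyme, Tris-HCl pH 8 with Tween 20, after 15 min compound preincubation at room temperature. Fluorescence change, last versus first of five reads.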
ALDH1A1 block: blocks purified human ALDH1A1 activity; P00352; Purified ALDH1A1, NADH fluorescence, propionaldehyde substrate; Potency, µM (titrated, usually from 75.3 µM), inactives show at the top dose activity, negative = inhibition, actives largely listed as inhibitors; 7.3% of 220,000 active; AID 1030;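 further: plate controls were no enzyme wells and a reference inhibitor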
Target sequence (P00352 whole entry, looked up): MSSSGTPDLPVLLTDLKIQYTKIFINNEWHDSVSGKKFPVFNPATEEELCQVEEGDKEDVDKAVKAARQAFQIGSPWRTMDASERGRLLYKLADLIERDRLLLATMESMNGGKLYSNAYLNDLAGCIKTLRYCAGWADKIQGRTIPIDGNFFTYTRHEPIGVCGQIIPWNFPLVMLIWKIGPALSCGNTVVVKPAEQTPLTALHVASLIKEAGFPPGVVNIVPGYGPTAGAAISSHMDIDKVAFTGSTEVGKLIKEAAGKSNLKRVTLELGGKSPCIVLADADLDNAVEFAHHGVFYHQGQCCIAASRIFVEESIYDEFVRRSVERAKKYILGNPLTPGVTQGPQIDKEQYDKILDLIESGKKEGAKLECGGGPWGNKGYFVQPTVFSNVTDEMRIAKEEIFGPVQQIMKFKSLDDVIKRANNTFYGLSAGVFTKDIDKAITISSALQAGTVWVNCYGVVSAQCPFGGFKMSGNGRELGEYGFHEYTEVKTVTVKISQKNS
HttQ103 aggreg: inhibitors of mutant huntingtin aggregate formation in PC12 cells; 1.1% of 220,000 active; Potency, µM (titrated, usually from 46.1 µM), for the others: top-dose activity change, negative = inhibition, usual class: inhibitors; AID 1688; PC12 HttQ103-GFP aggregates, Acumen cytometry, 40 h; active means well fitted curve in the direction sought with a large enough effect; inconclusive means small, poorly fitted or top-dose-only effect, or another doubt; inactive means no such curve, though single readings can be large; an effect the other way counts as inactive or inconclusive; further: on the % scale 0 is the no-effect control and ±100 the full control effect; nearly all actives have a fitted effect of over 60% in size
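PC12 cells stably carrying ecdysone-inducible HTT exon 1 Q103–GFP were induced with tebufenozide (100 nM final) and treated with library compounds in titration. GFP aggregates in lysates were counted by laser scanning cytometry.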
Active calls of the source: *; [ ] = remark or other dose. Unless noted, the call rests on the fitted dose curve; in most records, active means well fitted inhibition curve with a large enough effect (not every such curve was filed as active); inconclusive means small, poorly fitted or top-dose-only effect, or another doubt; inactive means no such curve, though single readings can be large or run the other way. Potency means the concentration at half of the fitted maximal effect.

`Fc1ccc(F)c(C2=NNC(=Nc3ccccc3F)SC2)c1` gave Lamin A splicing inconclusive, HPGD inh 16µM*, ALDH1A1 block 16µM* and HttQ103 aggreg 8%.
Screening COc1cccc(OCC(=O)Nc2ccccc2-c2ccccc2)c1 returned HTT ATP protect -6%[10 µM], ALDH1A1 block 20µM* and HttQ103 aggreg -4%[9.22 µM].
Screening CCCCNC(=O)CSc1nc2ccccc2n1S(=O)(=O)c1ccc(Br)cc1 returned Lamin A splicing 6%, HPGD inh 2.5µM*, ALDH1A1 block 10% and HttQ103 aggreg inconclusive.
`C[C@@H]1CC[C@]2(C(=O)O)CC[C@]3(C)C(=CCC4[C@@]5(C)C[C@@H](O)[C@H](O)[C@@](C)(CO)C5[C@H](O)C[C@]43C)C2[C@H]1C` (some centres not stated) gave HTT ATP protect -45%, HPGD inh -7% and ALDH1A1 block 5%.
`CCCCCSc1nc2c(c(=O)[nH]c(=O)n2C)n1C(C)C` gave HTT ATP protect 16%[10 µM], Lamin A splicing -3%, HPGD inh -24%, ALDH1A1 block inconclusive and HttQ103 aggreg 1%.
`COc1ccc([C@@H]2C[C@H]3CN(c4ccccc4)C(=O)[C@]34CCCN24)c(OC)c1OC` gave HTT ATP protect 23%[10 µM], Lamin A splicing -16%[46 µM], ALDH1A1 block -3% and HttQ103 aggreg -2%[9.22 µM].
For CCCCC/C=C\C\C=C/C=C/C=C/[C@@H](SC[C@H](N)C(=O)O)[C@@H](O)CCCC(=O)O the results were HTT ATP protect 0% and ALDH1A1 block 10%.
CCOC(=O)c1c(NC(=O)c2cccnc2)sc(C(C)=O)c1C was read as HTT ATP protect 8%[10 µM], Lamin A splicing -7%, HPGD inh 13µM*, ALDH1A1 block inconclusive and HttQ103 aggreg -13%.
Cc1cccc(N(CC(=O)N/N=C/c2ccc(OCC(=O)NCc3ccco3)cc2)S(C)(=O)=O)c1C was read as HTT ATP protect 13%, Lamin A splicing 7%, HPGD inh 25µM*, ALDH1A1 block -13% and HttQ103 aggreg 0%[9.22 µM].
Cc1ccc(-n2c(SCn3nnc4ccccc4c3=O)nnc2-c2cccnc2)c(C)c1 was read as HTT ATP protect -9%, Lamin A splicing 21%, HPGD inh -21%, ALDH1A1 block 22µM* and HttQ103 aggreg -3%.
`Cc1cc(Cl)c2cc3ccccc3cc2n1` gave HTT ATP protect -5%[10 µM] and HttQ103 aggreg 0%[9.22 µM].
For CCOC(=O)c1sc(NC(=O)C(C)Sc2nc(N)cc(=O)[nH]2)nc1C (configuration not stated) the results were HTT ATP protect -1%, Lamin A splicing -3%[9.22 µM], ALDH1A1 block -2% and HttQ103 aggreg -1%.
`CC1CN(C(=O)COC(=O)c2ccc(NC(=O)CC#N)cc2)CC(C)O1` (configuration not stated) gave HTT ATP protect 27%[10 µM], Lamin A splicing 3%[46 µM], ALDH1A1 block 6.3µM* and HttQ103 aggreg 1%[9.22 µM].
`COc1cccc(/C=N/N2C(=O)CSC2=S)c1O` gave Lamin A splicing inconclusive, HPGD inh 25µM*, ALDH1A1 block 7.1µM* and HttQ103 aggreg 10%.
Cc1ccc2c(c1)N[C@H](c1ccc(C(=O)O)cc1)c1cccn1-2 was read as HTT ATP protect -5%[10 µM], HPGD inh inconclusive and ALDH1A1 block inconclusive.
`O=C(NCCC1=CCCCC1)c1ccc2c(c1)N(Cc1cccc(Cl)c1)C(=O)c1ccccc1S2(=O)=O` gave Lamin A splicing 10%[46 µM].
CC(=O)OC[C@H]1O[C@@H](O/N=C(\C)CCN2CCCc3nc(C)c(C)cc32)[C@H](OC(C)=O)[C@@H](OC(C)=O)[C@H]1OC(C)=O was read as HTT ATP protect 6%[10 µM] and ALDH1A1 block inconclusive.
For COC(=O)c1cccc(NC(=O)CCNC(=O)c2ccc([N+](=O)[O-])cc2)c1 the results were HTT ATP protect 26%[0.074 µM], Lamin A splicing 7%, HPGD inh -2%, ALDH1A1 block 13% and HttQ103 aggreg 0%.
Screening Cc1ccc(C)c(N/N=C2\CCCNC2=O)c1 returned HTT ATP protect 3%[10 µM], Lamin A splicing 3%, HPGD inh -21%, ALDH1A1 block 0% and HttQ103 aggreg -4%.
O=C(NC1CCS(=O)(=O)C1)c1ccc(S(=O)(=O)N2CCCCC2)cc1 (configuration not stated) was read as HTT ATP protect 10%[10 µM], ALDH1A1 block 25µM* and HttQ103 aggreg -4%[9.22 µM].
Screening CCCOc1ccc(OCCSc2nnc(N)s2)cc1 returned HTT ATP protect -43%, Lamin A splicing inconclusive, HPGD inh 5µM*, ALDH1A1 block 7% and HttQ103 aggreg -29%.
COc1ccc(CCNC(=O)c2ccc3c(c2)N(Cc2ccc(Cl)cc2)C(=O)c2ccccc2S3)cc1OC was read as Lamin A splicing -18%[46 µM].
For C=CCOC(=O)C1=C(C)NC(=S)NC1c1cccs1 (configuration not stated) the results were HTT ATP protect -1%[10 µM], Lamin A splicing -1%, HPGD inh -7%, ALDH1A1 block 2.2µM* and HttQ103 aggreg 3%.
For CC(C)(C)C(=O)Nc1nc2c(s1)COc1ccccc1-2 the results were HTT ATP protect -9%[10 µM], Lamin A splicing inconclusive, HPGD inh -19%, ALDH1A1 block -8% and HttQ103 aggreg inconclusive.
`COc1ccc(O[C@H]2C=C[C@@H](c3ccccc3)O[C@@H]2COC(=O)CC/C(C)=N/OC[C@@H](O)COCc2ccco2)cc1` gave Lamin A splicing inconclusive, HPGD inh -17%, ALDH1A1 block 10µM* and HttQ103 aggreg 10%.
For CCOc1ccc(CCNC(=O)c2ccc(CSCc3ccccc3C)o2)cc1OCC the results were Lamin A splicing -23%[46 µM].
COC(=O)c1ccccc1NC(=S)NC(=O)COc1ccc(C(C)C)cc1 was read as HTT ATP protect 7%[10 µM], Lamin A splicing -11%, HPGD inh -14%, ALDH1A1 block 18µM* and HttQ103 aggreg -5%.
Screening Cc1nc(N)sc1-c1csc(NCc2ccccc2)n1 returned HTT ATP protect -33%, Lamin A splicing inconclusive, HPGD inh 18µM*, ALDH1A1 block 2.2µM* and HttQ103 aggreg 1%.
Cc1ccc(C)c(CSc2nnc(-c3ccccn3)n2N)c1 was read as HTT ATP protect 19%, Lamin A splicing 17%, HPGD inh 16µM*, ALDH1A1 block 10µM* and HttQ103 aggreg inconclusive.
`Cc1cc(C)c2cc(CN(CCO)C(c3nnnn3Cc3ccc(F)cc3)C(C)C)c(=O)[nH]c2c1` (configuration not stated) gave HTT ATP protect -18%[10 µM], Lamin A splicing inconclusive, HPGD inh 1%, ALDH1A1 block 13µM* and HttQ103 aggreg -10%.

High-throughput results from PubChem BioAssay.
